# Assay outcomes from PubChem BioAssay.
# Most compounds without a hit are left out; they make up all but 3.8% or so of the library.
# NTR1 ag – NTR1 (human) agonism; P30989; hit rate 0.17% among 330,000; AID 493036; NTR1-U2OS beta-arrestin-GFP spot imaging, agonist mode; activation, % at 20 µM;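 active means activation at or above 40% of the spot to cytoplasm intensity ratio, with at least 20 cells analyzed; inconclusive means wells under 20 cells, flagged as cytotoxic or low count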;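 further: 0% = DMSO without peptide and 100% = 100 nM NTR1 peptide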
# Target sequence (P30989 whole entry, looked up): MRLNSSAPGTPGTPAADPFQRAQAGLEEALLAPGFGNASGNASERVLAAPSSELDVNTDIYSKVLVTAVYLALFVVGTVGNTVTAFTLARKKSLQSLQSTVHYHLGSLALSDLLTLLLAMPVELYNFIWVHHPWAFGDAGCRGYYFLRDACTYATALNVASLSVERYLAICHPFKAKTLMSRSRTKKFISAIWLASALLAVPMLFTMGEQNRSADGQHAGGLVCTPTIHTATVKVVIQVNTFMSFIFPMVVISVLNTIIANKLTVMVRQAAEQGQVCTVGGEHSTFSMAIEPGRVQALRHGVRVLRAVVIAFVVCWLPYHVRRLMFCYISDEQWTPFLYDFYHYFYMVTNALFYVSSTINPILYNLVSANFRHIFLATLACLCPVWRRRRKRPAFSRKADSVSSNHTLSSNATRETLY
# Beta cell apopt – beta cell apoptosis inhibition. hit rate 0.8% among 300,000. protection from apoptosis, % (concentration not given with the values). INS-1E cytokine-induced death, ATP luminescence, 48 h; percent of positive-control rescue, neutral wells zero;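 active means Every replicate reaches about 75%, or at least half do and their mean reaches it too, limit read from the data; inconclusive means At least half of replicates reach the limit but their mean does not; inactive means Under half of replicates reach the limit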;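 further: 0% = cytokine-treated negative control wells and 100% = positive control rescue; higher means more ATP so stronger rescue from cytokine killing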
# Mdm2-MdmX inh – inhibitors of human Mdm2/MdmX interaction | SaOS-2 split-luciferase Mdm2/MdmX complementation, luminescence | hit rate 3% among 330,000 | O15151+Q00987 | inhibition, % at 8 µM;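 active means inhibition of at least 50% at 8 µM in the primary screen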
# 697 NFkB inh – inhibitors of the PMA/ionomycin-induced NF-kB reporter in 697 B cells | 697 B-cell NF-kB luciferase reporter, 16 h | inhibition, % at 4 µM | hit rate 0.33% among 330,000 | AID 435022; in the data active means inhibition above about 35%
# Jurkat NFkB inh – lowers PMA/ionomycin-induced NF-kB signal in Jurkat cells. inhibition, % at 4 µM. AID 435003. hit rate 0.53% among 330,000. PMA/ionomycin-induced NF-kB luciferase reporter, luminescence; in the data active means inhibition above about 50%
# Bfl-1 A1 inh – inhibitors of the anti-apoptotic protein A1, read as caspase activation. MEF A1-2A-BIM cells, Caspase-Glo 3/7 luminescence, 3 h; percent of clofoctol response, vehicle zero. caspase activation, % (no concentration beside the values). hit rate 0.066% among 330,000;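 active means over half of replicate activation scores above 10%, or exactly half above 10 with the replicate mean above 10; inconclusive means replicate mean below 10 yet half the replicates above 10; inactive means over half of replicates below 10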
# Mdm2-MdmX conf – confirmation of human Mdm2/MdmX interaction inhibitors | shares compounds with Mdm2-MdmX inh | Mdm2-MdmX binding, luminescent assay | inhibition, % at 8 µM | hit rate 55% among 10,000; in the data active means inhibition above about 40%
# Full FLuc ctr – inhibits full-length luciferase, flagging false Mdm2/MdmX hits | shares compounds with Mdm2-MdmX inh | SaOS-2 full-length luciferase counterscreen, luminescence | inhibition, % at 8 µM | hit rate 77% among 6,200 | AID 504607;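 active means mean inhibition at 8 µM reaching about 37%, which flags the compound as non-specific, limit read from the data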;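 further: p53-null SaOS-2 cells with luciferase driven by a doxycycline-inducible promoter; compound on cells about two nights before reading with doxycycline added after day one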
# Numbers without * were called inactive; ? = inconclusive; / = not tested or not shown.
SMILES,NTR1 ag,Beta cell apopt,Mdm2-MdmX inh,697 NFkB inh,Jurkat NFkB inh,Bfl-1 A1 inh,Mdm2-MdmX conf,others
Cc1ccc(C(NC(=O)C(C)C)c2cc([N+](=O)[O-])c3cccnc3c2O)cc1 (centres undefined),1,61,57*,-19,-1,-1,51*,Full FLuc ctr=44*
COc1ccc(S(=O)(=O)N2CCN(c3nn(C)c(=O)n(C)c3=O)CC2)cc1,-2,9,17,21,11,-1,/,
COc1cccc(COC(=O)c2nn(-c3ccccc3)nc2N)c1,0,-1,-33,3,1,1,/,
C/C(=N/Nc1ccccc1[N+](=O)[O-])c1ccc(C)c([N+](=O)[O-])c1,-1,/,70*,-30,-35,/,16,
COc1ccc(CCn2c(C)cc(C(=O)CCl)c2C)cc1OC,5,0,74*,10,14,1,27,
O=C(NCc1ccc(F)cc1)C(=O)NCC1OCCCN1S(=O)(=O)c1cccs1 (centres undefined),0,-2,17,16,4,0,/,
COc1ccc(/C=N/N=C2/NC(=O)C(c3ccccc3)(c3ccccc3)S2)cc1,-1,5,61*,14,-6,0,20,
CC(=O)Nc1ccc(S(=O)(=O)Nc2cc(S(=O)(=O)N3CCCCC3)ccc2O)cc1,-1,/,6,15,12,/,/,
CCC(=O)Nc1cccc(C(=O)/C=C/c2ccccc2)c1,8,-6,95*,-22,-24,-1,31,Full FLuc ctr=34
Cc1cc(C)c(S(=O)(=O)N2CCOC2CNC(=O)C(=O)NCCN(C)C)c(C)c1 (centres undefined),0,-7,9,-9,-2,0,/,
Nc1nc(Nc2ccc(Cl)cc2)c(NC=O)c(=O)[nH]1,0,-8,-20,-36,-4,1,/,
Cc1ccc(NC(=O)CSc2nnnn2-c2cccnc2)c(C)c1,-2,1,-17,13,7,0,/,
Cn1cc(/C=C/c2cc[n+](C)cc2)c2cc(F)ccc21,/,69,/,/,/,1,/,
Cc1c(C(=O)Nc2cc(S(=O)(=O)N3CCOCC3)ccc2N2CCN(C)CC2)oc2ccccc12,8,-14,56*,5,6,1,39,Full FLuc ctr=65*
COc1ccc(-c2cc3c(=O)n(CC(=O)NCc4ccccc4F)ncn3n2)cc1,-1,12,70*,-19,-4,0,0,
CCOC(=O)c1cc(-c2cccc([N+](=O)[O-])c2)n[nH]1,4,-6,-4,-3,-2,-1,/,
CN(c1cccc(Cl)c1)S(=O)(=O)c1cccc(C(=O)Nc2nc3ccccc3[nH]2)c1,2,36,81*,-30,9,0,36,Full FLuc ctr=58*
CC1=CC(C)(C)n2c(O)c(C3=NC(=S)NC3=O)c3cc(OC(=O)c4cccc5ccccc45)cc1c32,26,-4,77*,-8,4,0,14,
Cc1nn(-c2ccccc2)c(C)c1/C=N/Nc1nc2ccccc2[nH]1,1,36,-155,-187,-148,-6,/,
Cc1nc2ccccn2c1-c1csc(NCc2ccco2)n1,2,/,21,-29,11,-1,/,
Cc1ccc(/C=C/c2nnc(-c3ccccc3)o2)cc1,1,1,-143,-96,-41,-5,/,
COC(=O)C1=CN(c2cc(C)cc(C)c2)C=C(C(=O)OC)C1c1cccc(F)c1,2,15,53*,9,10,0,37,Full FLuc ctr=106*
Cc1ccc(C(C)C)cc1OCC(=O)Nc1nnc(C2CC2)s1,3,8,88*,-188,-9,1,65*,Full FLuc ctr=33
COc1ccc(NC(=O)c2noc3c2CCCCC3)cc1,-1,-14,-223,-137,-123,-4,/,
NC(=S)N=Nc1c(O)n(Cc2ccc(F)cc2)c2ccccc12,14,20,30,15,-5,0,/,
SMILES,NTR1 ag,Beta cell apopt,Mdm2-MdmX inh,697 NFkB inh,Jurkat NFkB inh,Bfl-1 A1 inh,Mdm2-MdmX conf,others
O=C(Nc1ccc(N2CCN(Cc3ccccc3F)CC2)cc1)c1ccccc1[N+](=O)[O-],2,-2,23,4,11,1,/,
CCOc1ccc(C(=O)N[C@H](C(=O)Nc2cccc(S(=O)(=O)N3CCCCC3)c2)C(C)C)cc1,0,3,51*,12,26,0,32,
CCn1cc2nc(SCC(=O)Nc3ccc(OC)c(OC)c3)n(Cc3ccc(OC)cc3)c(=O)c2n1,-1,-5,-17,-36,-41,1,/,
Cc1ccc(NC(=O)COC(=O)CCC2CCCC2)cc1S(=O)(=O)N1CCOCC1,3,-8,-2,4,2,0,/,
Cc1cccc2cc(C#N)c(SCc3nnc(-c4ccccc4[N+](=O)[O-])o3)nc12,3,0,59*,-33,-9,1,17,
CCN(CC)S(=O)(=O)c1ccc(C)c(C)c1,0,-4,2,11,-4,0,/,
COc1cc(/C=C(\C#N)c2nc(-c3cc4ccccc4oc3=O)cs2)ccc1O,17,17,58*,7,-2,1,13,
Cn1c2ccccc2c(=O)c2ccc(C#CC3(O)CCCCC3)cc21,11,13,83*,-223,-136,-2,75*,Full FLuc ctr=146*
CNC[C@H](Cc1cccc2ccccc12)NC[C@H](CCSC)NCC1CCC(C(C)(C)C)CC1 (some centres undefined),11,-1,60*,7,0,-1,5,
CC(=O)N1CC(=O)N=C1SCC(=O)Nc1nc(-c2ccccc2)c(-c2ccccc2)s1,5,/,57*,23,2,2,10,
COc1ccc(S(=O)(=O)Nc2c(C)cc(C)cc2C)c2cccnc12,-3,3,23,6,7,0,/,
Cc1ccc2c(c1)c(N=NC(N)=S)c(O)n2Cc1ccccc1,4,3,35,19,1,0,/,
COc1ccc(-n2c(-c3ccc(Br)cc3)c[n+]3c2SC(C)C3)cc1 (centres undefined),1,/,39,27,-1,0,/,
